FMDV inh: antivirals against foot and mouth disease virus | hit rate 1.2% among 410,000 | FMDV antiviral cell-based qHTS | AID 1159524 | Potency, µM (top dose mostly 57.9 µM), most hits filed as inhibitors; calls by dose curve; tested in HEK293T cells; also: read-out not given here; nearly all actives have a fitted effect of over 45% in size
VACV mCherry inh: vaccinia inhibition (mCherry reporter); hit rate 0.63% among 310,000; Potency, µM (top dose mostly 36.5 µM), most hits filed as inhibitors; AID 720579; Vaccinia virus mCherry reporter infection, fluorescence; calls by dose curve; tested in A549 cells; also: nearly all actives have a fitted effect of over 35% in size
LASV entry inh: blocks Lassa virus binding to or entry into cells; Potency, µM (doses to about 37.9 µM), hits mostly inhibitors; AID 540256; hit rate 1.2% among 300,000; Lassa virus pseudotype entry inhibition, cell reporter; calls by dose curve; tested in HEK293 cells; also: nearly all actives have a fitted effect of over 50% in size
HCMV inh: inhibitors of human cytomegalovirus; HFF cells, HCMV-luciferase reporter, 72 h; stronger effect = lower value; activity change, negative = inhibition, % at 57.5 µM; hit rate 4.5% among 410,000; AID 1259415; in the data active = activity change below about -60%; inconclusive = no clear call, values can overlap the other calls; inactive = above about -39%
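Compounds were evaluated in HFFs infected with an HCMV luciferase reporter virus (MOI 1 PFU/cell). Luciferase in lysates collected 72 h post infection served as the replication measure.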
MARV entry inh: inhibitors of Marburg virus binding or cell entry; Potency, µM (doses to about 37.8 µM), actives largely listed as inhibitors; hit rate 1.8% among 300,000; Marburg virus pseudotyped entry inhibition, cell reporter; calls by dose curve; tested in HEK293 cells
Vaccinia Venus: inhibitors of vaccinia virus (Venus reporter); Vaccinia virus Venus reporter expression, fluorescence; hit rate 0.46% among 330,000; Potency, µM (titrated, usually from 36.5 µM), actives largely listed as inhibitors; calls by dose curve; tested in A549 cells; also: nearly all actives have a fitted effect of over 30% in size
Large screens that a line does not name were inactive; ! = repeats disagree. An excerpt weighted towards active compounds, which were near 6.5% of everything screened.

Cc1ccccc1C1(CC(=O)N2CC3CC4CC(C3)CC2C4)CC(=O)N(Cc2cccnc2)C1=O (stereo unspecified)	none (no result: LASV entry inh, HCMV inh, MARV entry inh)
CCOc1ccc(-c2cc(C(=O)NCCc3ccc(OC)c(OC)c3)c3c(-c4ccc(F)cc4)[nH]nc3n2)cc1	VACV mCherry inh inconclusive, HCMV inh -92, Vaccinia Venus inconclusive (no result: MARV entry inh)
Cc1ccc(CN2CC(C(=O)N3CCN(c4ccccc4O)CC3)CC2=O)cc1 (stereo unspecified)	FMDV inh inconclusive, LASV entry inh 11µM
O=C(NCCC1=CCCCC1)c1ccc(Cl)c(S(=O)(=O)N2CCCCC2)c1	FMDV inh inconclusive, HCMV inh -81 (no result: VACV mCherry inh, LASV entry inh, MARV entry inh, Vaccinia Venus)
COc1ccc(NC(=O)Cn2c(=O)n(Cc3ccccc3Cl)c(=O)c3cc(OC)c(OC)cc32)cc1OC	none
Fc1ccc(NC(=S)Nc2nccs2)cc1	HCMV inh -115.0 (no result: VACV mCherry inh, LASV entry inh, MARV entry inh, Vaccinia Venus)
COc1cccc(-c2ccc(O)c(CNC(c3ccccc3)c3ccc(Cl)cc3)c2)n1 (stereo unspecified)	none (no result: LASV entry inh, HCMV inh, MARV entry inh)
Cc1cc(C)c(C#N)c(SCC(=O)C(C)(C)C)n1	none
COc1cc(C(=O)N2CCN(c3ccccn3)CC2)cc(OC)c1OC	VACV mCherry inh inconclusive
CC1(C)OC(=O)C(=NNc2ccc(C(=O)O)cc2)C(=O)O1	HCMV inh -90
COc1cccc(C(=O)N2c3nc(-c4ccco4)nn3C3(CCCCC3)[C@@H]3CCCC[C@@H]32)c1	HCMV inh -64
CC(=O)OCC1(C)CN(c2ccccc2)NC1=O (stereo unspecified)	HCMV inh -62.1 (no result: VACV mCherry inh, LASV entry inh, MARV entry inh, Vaccinia Venus)
COc1ccc(C(=O)N2CCN(c3ccccn3)CC2)cc1[N+](=O)[O-]	HCMV inh -80.1
CCNc1nc(NCC)n2c(SC(C)C(=O)c3ccc(C)cc3)nnc2n1 (stereo unspecified)	FMDV inh inconclusive, HCMV inh inconclusive, MARV entry inh 11.6µM, Vaccinia Venus inconclusive
O=C(CSc1nnc(-c2ccco2)n1-c1ccccc1)NCC1CCCO1 (stereo unspecified)	HCMV inh -69.0
Cc1nc2ncnn2c(N2CCN(c3cccc(C(F)(F)F)c3)CC2)c1C	FMDV inh inconclusive, LASV entry inh inconclusive, HCMV inh -101.0 (no result: VACV mCherry inh, Vaccinia Venus)
COc1cccc(C(=O)NCC(=O)N/N=C(C)\C=C\c2ccccc2)c1	none
Cc1cc(C)c(S(=O)(=O)N[C@H]2CC[C@@]34CCCN3C(=O)CCC[C@H]4[C@H]2Cc2ccccc2)c(C)c1	none (no result: FMDV inh, VACV mCherry inh, LASV entry inh, MARV entry inh, Vaccinia Venus)
Cc1ccc(C(=O)NC2CC(C)(C)NC(C)(C)C2)cc1	none
CCc1ccc(NC(=O)c2ccc3c(O)c(S(=O)(=O)c4ccccc4)c(=O)[nH]c3c2)cc1	none (no result: MARV entry inh)
Cc1cc(NC(=O)COC(=O)c2ccccc2NCCO)no1	none
COc1ccc(Cn2c(-c3ccc(OC)cc3)nc3ccccc32)cc1	none
CCc1ccc(C(=O)c2cn(CC(=O)Nc3ccc4c(c3)OCO4)c3ccc(CC)cc3c2=O)cc1	HCMV inh -88
O=C(Nc1ccc(Cl)cc1Cl)[C@@H]1CC=C[C@@H]2CCN(Cc3ccccc3)C(=O)[C@@H]21	none (no result: FMDV inh, LASV entry inh, HCMV inh, MARV entry inh)
O=C(c1cc([N+](=O)[O-])cc([N+](=O)[O-])c1)N1CCCc2ccccc21	MARV entry inh 10µM
O=C(Nc1ccc([N+](=O)[O-])cc1)Nc1nc(-c2ccc(Cl)s2)cs1	FMDV inh inconclusive, VACV mCherry inh inconclusive, LASV entry inh inconclusive, HCMV inh -100, MARV entry inh inconclusive, Vaccinia Venus 5.6µM
Cc1ccc(NCc2cccnc2)cc1	none (no result: VACV mCherry inh)
Cc1cccc(NC(=O)CCc2ccc(N3C(N)=NC(N)=NC3(C)C)cc2)c1	VACV mCherry inh 5.62µM, HCMV inh -98.7, Vaccinia Venus inconclusive (no result: LASV entry inh, MARV entry inh)
CCN1CCOC(=O)C1CC(=O)Nc1cc(Cl)ccc1OC (stereo unspecified)	none
Cc1c(Cl)cccc1-n1nnc(-c2nc(-c3ccc4c(c3)OCO4)no2)c1C	LASV entry inh inconclusive (no result: MARV entry inh)
O=C1CSc2cc(Cl)ccc2N1	none
Cc1cc(C)c(OCC(=O)N(Cc2ccc(N(C)C)cc2)CC2CCCO2)c(C)c1 (stereo unspecified)	LASV entry inh inconclusive
CCc1cccc2c1NC(=O)C21N2CCCC2C(C(=O)c2ccc3ccccc3c2)C12C(=O)Nc1ccccc12 (stereo unspecified)	LASV entry inh inconclusive, HCMV inh -93, MARV entry inh 10µM
COc1cc(Cl)c(C)cc1NC(=O)Cn1c2ncccc2c(=O)n1-c1ccccc1	LASV entry inh inconclusive (no result: MARV entry inh)
CCOc1c(/C=C(\C#N)C(N)=O)c2ccccc2n1CC	FMDV inh inconclusive, HCMV inh -67, MARV entry inh inconclusive
COc1cc2nc(N3CCN(C(=O)OCc4ccccc4)C(C(=O)NC(C)(C)C)C3)nc(N)c2cc1OC (stereo unspecified)	LASV entry inh inconclusive, MARV entry inh 11µM (no result: FMDV inh, VACV mCherry inh, HCMV inh, Vaccinia Venus)
Cc1ccc2c(c1)c1c3n2CCN(C(=O)c2cccc(C(F)(F)F)c2)C3CCC1 (stereo unspecified)	none

From PubChem BioAssay
